The campaign covered roughly 48,000 compounds. About 13,000 (27%) showed an effect of 50% or more. The list shows a part of the results.
These molecules were tested on Wolbachia pipientis (assay: Anti-Wolbachia Cell-Based Screen). Details: 5 µM.
Assay type: functional
Parameters: scale not given: in the data most compounds retested in dose-response had high values

In order of rising “Percent Effect” value:
1. NC(=O)CC1CCN(S(=O)(=O)N2CCCC2c2ccco2)CC1 (centres undefined)  -25.34%
2. COc1cc(N2C[C@@H](C)[C@](O)(C3CC3)C2)nc(N)n1  -24.25%
3. CNC(=O)[C@@H]1COC[C@H]2CN(C(=O)c3ccc(OC)cc3)C[C@H]21  -23.66%
4. CN1C(=O)CC[C@@H]2[C@H]1CCN2S(=O)(=O)c1cccs1  -22.4%
5. O=C(O)C(F)(F)F.O=S(=O)(C1CC1)N1CCO[C@H]2[C@H](OCCN3CCCC3)CC[C@@H]21  -18.3%
6. Cn1cc(Cl)cc1C(=O)N1CCC2(CCCN(CC3CCC3)C2=O)C1 (centres undefined)  -14.89%
7. CSc1ccccc1CC1CCCS(=O)(=O)C1 (centres undefined)  -14.28%
8. Cc1cccc2c1nc1n2[C@@H](CNC(=O)CCC(=O)O)COC1  -14.2%
9. O=C(c1cc(Cl)c2c(c1)OCO2)N1CCN(c2nccs2)CC1  -12.71%
10. CO[C@H]1CO[C@@]2(CCCN(C(=O)C3=CCCCC3)C2)C1  -11.4%
11. O=C(Nc1ccc(CCN2CCC(O)CC2)cc1)Nc1cccnc1  -10.88%
12. CCOCCN(CCOCC)c1nc(C)nc2sccc12  -8.835%
13. COCc1noc(-c2ccc(N(C)Cc3ccc(C)o3)nc2)n1  -8.335%
14. CC(C)S(=O)(=O)NCc1cccnc1Oc1ccc(F)cc1F  -8.317%
15. CNC(=O)COc1ccc(CNCc2ccc(F)cc2F)cc1  -7.839%
16. CCc1nn(C)c(Cl)c1CN1CCN(c2ccc(C(N)=O)cn2)CC1  -7.307%
17. COCc1noc(-c2ccc(N(C)Cc3cc(C)no3)nc2)n1  -6.826%
18. CCO[C@@H]1CO[C@@]2(CCCN(C(=O)c3ccc(OC)c(F)c3)C2)C1  -6.158%
19. CC(C)n1nc(Cn2cccc2)c2c1CN(C1CCOCC1)C2.O=C(O)C(F)(F)F  -6.023%
20. COCCCN1C(=O)CC[C@H]2CN(Cc3ncc[nH]3)CC[C@H]21  -5.769%
21. COc1ccc2c(c1)nc1n2[C@@H](CNCc2ncccc2C)COC1  -5.483%
22. CC(C)n1nc(Cn2cccc2)c2c1CN(Cc1ccoc1)C2.O=C(O)C(F)(F)F  -4.933%
23. OCc1cc2ccccc2nc1NCC1CCN(CC(F)(F)F)C1 (centres undefined)  -4.701%
24. O=C(NC1CC1)[C@H]1C[C@H]2OCC[C@H]2N(Cc2cccc3ccccc23)C1.O=C(O)C(F)(F)F  -4.229%
25. CC(c1nc(C2CC2)no1)N1CCN(CCc2ccncc2)CC1 (centres undefined)  -3.98%
26. CC(C)n1nc(CN2CCOCC2)c2c1CN(Cc1ccsc1)C2.O=C(O)C(F)(F)F.O=C(O)C(F)(F)F  -3.193%
27. CC(C(=O)N1CCOCC1)S(=O)(=O)Cc1nc(C(C)(C)C)no1 (centres undefined)  -2.634%
28. CC(c1nc(C(C)(C)C)no1)N1CCC(N2CCCC2)CC1 (centres undefined)  -1.947%
29. Cc1ccc(CNc2ccccc2-n2ccc(C)n2)nc1  -1.934%
30. Cc1ccc(C(=O)N2Cc3c(CN4CCCCC4)nn(C)c3C2)cc1C.O=C(O)C(F)(F)F  -1.924%
31. CCCn1nc2c(cc1=O)CN(CC1CCCCO1)CC2 (centres undefined)  -1.903%
32. CC1CN(c2ncnc3ccccc23)CCO1 (centres undefined)  -1.794%
33. COc1ccccc1C1(CNc2snc(Cl)c2C#N)CCOCC1  -1.634%
34. O=C(N1CCCC1)N1CCC[C@]2(C[C@@H](OCc3ccncc3)CO2)C1.O=C(O)C(F)(F)F  -0.7527%
35. O=C(O)C(F)(F)F.O=C(O)C(F)(F)F.O=C(O)C(F)(F)F.c1ccc(Cn2cc3c(n2)C(CNCc2ccco2)OCC3)nc1 (centres undefined)  -0.4855%
36. O=C(NCc1c(F)cccc1Cl)c1cc(CN2CCCC(O)C2)on1 (centres undefined)  -0.1537%
37. CCO[C@H]1CO[C@@]2(CCCN(C(=O)c3ccc(OC)c(F)c3)C2)C1  -0.1252%
38. Cc1[nH]c2c(C)ccc(C)c2c1CC(=O)NCC(O)c1cccnc1 (centres undefined)  0.3243%
39. CN(C)S(=O)(=O)NCc1cccnc1Oc1ccc(F)cc1F  1.253%
40. CCc1noc(C(C)N2CCOCC2)n1 (centres undefined)  1.305%
41. CN(CCC#N)C(=O)Cc1csc(-c2ncccn2)n1  2.424%
42. CCN1C(=O)CC[C@@H]2[C@H]1CCN2S(=O)(=O)c1cccs1  2.968%
43. CC(C)CN1CCc2[nH]cnc2C12CCN(C(=O)c1ccc[nH]1)CC2  3.052%
44. COCCN1C(=O)CC[C@@H]2[C@H]1CCN2Cc1ccc(C)s1.O=C(O)C(F)(F)F  3.422%
45. COCCn1cc2c(n1)C(CNCc1ccco1)OCC2.O=C(O)C(F)(F)F.O=C(O)C(F)(F)F (centres undefined)  3.436%
46. COCCN1C(=O)CC[C@@H]2[C@H]1CCN2C(=O)N(C)C  4.27%
47. CC(C)C(=O)N1CCN(S(C)(=O)=O)CC2(CC(=O)N(C)C2)C1 (centres undefined)  4.406%
48. COc1ccc(C(=O)N2CCN(C(=O)Cn3nccc3C)CC2)cc1  4.431%
49. COc1ccc(C2CCN(C(=O)c3ncccc3OC(C)C)C2)cc1 (centres undefined)  4.794%
50. COCCN1C(=O)CC[C@@H]2[C@H]1CCN2C(=O)C1CCOCC1  5.34%
51. Cc1noc(NCc2cc(F)ccc2F)n1  5.671%
52. CC(NCC1CCN(CCO)CC1)c1ccc(Cl)cc1 (centres undefined)  5.926%
53. COc1ccc(C)cc1CC(=O)NC(CC(=O)O)c1ccc(F)cc1 (centres undefined)  6.211%
54. O=C(O)c1cn(CC2CCCN(c3nccc4occc34)C2)nn1 (centres undefined)  6.714%
55. CC(C)Cc1ncc2c(n1)CN(C(=O)c1ccc(CN3CCCC3)o1)C2  8.376%
56. Cc1cc(C(O)CCNC(=O)COc2ccccc2C)c(C)o1 (centres undefined)  9.318%
57. CC(c1nc(C2CC2)no1)N1CCN(CCS(C)(=O)=O)CC1 (centres undefined)  9.574%
58. CCn1c(N)nc2cc(C(=O)N3CC(c4ccccn4)C3)cnc21  10.45%
59. Cn1cc2c(n1)C(CNCC1CCOCC1)OCC2.O=C(O)C(F)(F)F.O=C(O)C(F)(F)F (centres undefined)  10.93%
60. COc1ccc(CC(=O)NC(CC(=O)O)c2ccc(F)cc2)cc1OC (centres undefined)  11.02%
61. O=C(c1ccc(-c2nc[nH]n2)cc1)N1CC[C@H](CO)[C@@H](O)C1  11.14%
62. CN(C)C(=O)c1noc2c1CN(C(=O)CCC1CCCCN1C)CC2 (centres undefined)  11.84%
63. COc1ccccc1OCC(=O)NCc1ncc(C)c(OC)c1C  12.71%
64. C=Cc1ccc(C(=O)N2CCCC(Nc3ccc(OC)cc3)C2)cc1 (centres undefined)  13.35%
65. O=S(=O)(NCCSc1nncn1C1CC1)c1ccccc1  13.46%
66. O=C1CC[C@H]2[C@H](CCN2C(=O)C2CCCO2)N1CCN1CCCC1 (some centres undefined)  13.58%
67. COC(=O)CC(c1cnn(C)c1)c1oc(C)cc(=O)c1O (centres undefined)  15.74%
68. Cc1nc(N(C)C)nc(C)c1NC(=O)c1ccco1  16.89%
69. CCc1noc(C(C)N2CCN(Cc3nc(C)c(C)o3)CC2)n1 (centres undefined)  17.35%
70. CC(C)NCC1OCCc2cn(C)nc21.O=C(O)C(F)(F)F (centres undefined)  25.68%
71. CNC(=O)[C@@H]1C[C@H](N)CN1Cc1cc2cc(C)cc(C)c2[nH]c1=O  27.32%
72. CC(=O)N[C@@H]1CN(C2CCN(c3ccccc3F)CC2)C[C@H]1C(C)C  33.97%
73. COCc1noc(-c2ccc(N(C)Cc3ncccc3C)nc2)n1  79.04%
74. O=C(O)C(F)(F)F.O=C1CC[C@H]2[C@H](CCN2S(=O)(=O)C2CC2)N1CCN1CCCC1  79.45%
75. COc1ccc(C(=O)N2C[C@@H](O)[C@H](NCc3ncccc3C)C2)cc1  82.18%
76. CC(C)n1nc(CN2CCCCC2)c2c1CN(C(=O)c1ccno1)C2.O=C(O)C(F)(F)F  85.62%
77. CC(c1nc(C(C)(C)C)no1)N1CCN(C(=O)CN2CCOCC2)CC1 (centres undefined)  87.21%
78. CO[C@H]1CO[C@@]2(CCCN(C(=O)N3CCCC3)C2)C1  89.24%
79. CO[C@@H]1CO[C@@]2(CCCN(C(=O)N3CCCC3)C2)C1  89.36%
80. COCCN1C(=O)CC[C@@H]2[C@@H]1CCN2S(=O)(=O)C1CC1  90.99%
81. COc1ccc(C(=O)N2C[C@@H](O)[C@H](NCCc3ncccc3C)C2)cc1  97.07%
82. CCc1noc(C(C)N2CCN(CC(=O)N3CCOCC3)CC2)n1 (centres undefined)  97.96%
83. CC(c1nc(C2CC2)no1)N1CCN(CC(=O)N2CCOCC2)CC1 (centres undefined)  99.5%
84. CCS(=O)(=O)N1CC[C@@H]2[C@H]1CCC(=O)N2CCOC  101.4%
85. CC(C)n1nc(CN2CCOCC2)c2c1CN(C(=O)c1ccno1)C2.O=C(O)C(F)(F)F  102.9%
86. COCCN1C(=O)CC[C@@H]2[C@H]1CCN2S(=O)(=O)c1cccs1  103.5%
87. COc1ccc(C(=O)N2C[C@@H](O)[C@H](NCc3cnc(C)cn3)C2)cc1  111.7%
88. CO[C@H]1CO[C@@]2(CCCN(C(=O)N(C)C)C2)C1  112.3%
89. CNCc1cc(F)ccc1Oc1ccc(F)cc1  114.4%
90. Cc1occc1C(=O)NCC1OCCc2cn(C)nc21.O=C(O)C(F)(F)F (centres undefined)  115.2%
91. CNCc1cc(F)ccc1Oc1ccc(F)cc1F  116%
92. CNCc1cc(F)ccc1Oc1ccc(Cl)cc1  118.2%
93. Cc1ccccc1OCC(=O)NCC(c1ccc(N(C)C)cc1)N(C)C (centres undefined)  129.5%
94. Cn1cc2c(n1)C(CNCc1ccco1)OCC2.O=C(O)C(F)(F)F.O=C(O)C(F)(F)F (centres undefined)  145.8%
